Hit rate of the full screen: of about 3,600 compounds, about 900 (25%) were called active. No rule for the calls is given here. Only a sample is shown. Results with a measured potency or affinity are listed apart.
Target: Protein Tat (Human immunodeficiency virus type 1 group M subtype B (isolate HXB2)) (UniProt P04608)
Assay: inhibitors of Tat binding to TAR RNA, dose response, counter-screen for Vif-APOBEC3G degradation inhibitor project, biochemical, fluorescence polarization, FAM-labeled TAR RNA (AID 1117361)
Details: outcome: dose series up to 100 µM unless noted; series mostly up to 100 µM; inhibition: at the top concentration

Row | Structure (SMILES) | inhibition | outcome
1 | CCc1nnc(NC(=O)c2ccc(-c3ccccc3Cl)o2)s1 | 3.38% (inactive) | –
2 | CCOC(=O)C1CC(CN2C(=O)c3ccccc3C2=O)OC1=O (centres undefined) | – | inactive
3 | CCOC(=O)c1c(C)nn(Cc2cccc(Cl)c2)c1N | 1% (inactive) | –
4 | Nc1ncnc2c1cnn2C1CCCCC1 | 6.6% (inactive) | –
5 | S=c1[nH]nc(COc2ccc(Cl)cc2)n1Cc1ccccc1 | 14.8% (inactive) | –
6 | COc1ccccc1N1CCN(CCc2n[nH]c(=S)n2-c2ccccc2)CC1 | 2.03% (inactive) | –
7 | O=C1N(Cc2cccnc2)C[C@@H]2C[C@@H](c3ccc4nsnc4c3)N3CCC[C@@]123 | 5.77% (inactive) | –
8 | COc1cccc(C(=O)N2CCN(Cc3nc(CC4CC4)no3)CC2)c1 | 1.65% (inactive) | –
9 | COc1ccc(N=CC2=C(O)CCCC2=O)cc1 | 3.38% (inactive) | –
10 | O=C1CCCC(O)=C1C=Nc1ccc(O)cc1 | 21.1% (inactive) | –
11 | CC1CN(C(=O)COC(=O)Cc2ccc(Cl)cc2)CC(C)O1 (centres undefined) | – | inactive
12 | CCCCn1c(C)nc2c(=O)n(C)c(=O)[nH]c21 | 4.05% (inactive) | –
13 | CCN(CC)CCN1C(=O)C(=O)/C(=C(/O)c2ccc(C)cc2)C1c1ccncc1 (centres undefined) | – | inactive
14 | CN(C1CCCCC1)S(=O)(=O)c1cccc(C(=O)OCC(=O)NC2CCCc3ccccc32)c1 (centres undefined) | – | inactive
15 | CCCc1nc2ccccc2c(C(=O)OCC(=O)N2CCc3ccccc32)c1CC | 4.09% (inactive) | –
16 | CC(OC(=O)/C=C/c1ccco1)C(=O)NC1CCCCC1 (centres undefined) | – | inactive
17 | Cc1nc2ccc(NC(=O)c3cc(S(=O)(=O)N4CCOCC4)ccc3C)cc2s1 | – | inactive
18 | COc1ccc(OCCOC(=O)c2cccc(-n3cnnn3)c2)cc1 | 8.78% (inactive) | –
19 | COc1ccc(C(C)(C)C)cc1NC(=O)C1C2C=CC(C2)C1C(=O)O (centres undefined) | – | inactive
20 | Cc1nc2nc(-c3ccco3)nn2c(C)c1Cl | 5.68% (inactive) | –
21 | c1coc(-c2nc3nc4ccccc4n3nc2-c2ccco2)c1 | 3.67% (inactive) | –
22 | Cc1cc(-c2ccco2)n(-c2ccccc2)n1 | 19.1% (inactive) | –

Row | Structure (SMILES) | inhibition | outcome
23 | O=C(Nc1nc(-c2ccco2)c(-c2ccco2)s1)c1ccc(F)cc1F | 26.4% (inactive) | –
24 | CC1CCc2nc(NC(=O)c3ccco3)sc2C1 (centres undefined) | 0.68% (inactive) | –
25 | O=C1CN(C(=O)COC(=O)c2oc3ccccc3c2COc2ccccc2)c2ccccc2N1 | 2.7% (inactive) | –
26 | Cc1cc(C(=O)Nc2c(C)cccc2C)n(-c2ccccc2)n1 | – | inactive
27 | Cc1ccc(NC(=O)CSc2nnc([C@H](C)NC(=O)OC(C)(C)C)o2)c(C)c1 | – | inactive
28 | Cn1c2ccccc2c2c(C(=O)O)cn(C3CCCC3)c(=O)c21 | 10.1% (inactive) | –
29 | CCC(=O)N1CCc2cc(S(=O)(=O)NCCC(=O)NC3CCCc4ccccc43)ccc21 (centres undefined) | 12.2% (inactive) | –
30 | COc1ccc(N(C(=O)c2ccco2)S(=O)(=O)c2cc(Cl)c(Cl)cc2Cl)cc1 | 2.7% (inactive) | –
31 | O=C(O)CCC(=O)NNC(=O)CCC(=O)NCc1ccccc1 | – | inactive
32 | CC(c1ccccc1)N(C)CC(=O)NC(=O)NCCC1=CCCCC1 (centres undefined) | – | inactive
33 | O=C(NCc1cccs1)c1ccc2c(c1)ncn2C1CCCC1 | 2.05% (inactive) | –
34 | Cc1cccc2c1N(CCCOc1ccc(C(C)(C)C)cc1)C(=O)C2=O | – | inactive
35 | O=C(CSc1nc2cc(Cl)ccc2s1)N1CCN(C(=O)c2ccco2)CC1 | 8.78% (inactive) | –
36 | CCOC(=O)c1cc2sc(C)cc2n1CC(=O)N1CCN(C(=O)c2ccco2)CC1 | 7.43% (inactive) | –
37 | COc1ccccc1CN(C)C(=O)CN1CCN(C(=O)c2cccs2)CC1 | 3.3% (inactive) | –
38 | Cc1nn(-c2ccccc2)c(C)c1/C=N/NC(=O)c1cc(-c2ccccc2)n[nH]1 | 4.09% (inactive) | –
39 | COc1ccccc1NS(=O)(=O)c1cccc2cccnc12 | 4.05% (inactive) | –
40 | Cn1c(=O)cc(NCc2ccccc2)[nH]c1=O | 4.05% (inactive) | –
41 | O=C(NCC1CCCO1)C1CCCN(Cc2cnn(-c3ccccc3)c2-n2cccc2)C1 (centres undefined) | 5.41% (inactive) | –
42 | Cc1ccc2[nH]c(=O)c(CN(Cc3ccco3)C(=O)c3ccncc3)cc2c1 | – | inactive
43 | COc1ccc2nc3oc(C(=O)N4CCCCC4)cc3cc2c1 | 1.36% (inactive) | –
44 | Cc1ccc(NC(=O)COc2ccccc2C(=O)Nc2ccccc2)cc1Cl | 7.5% (inactive) | –

Row | Structure (SMILES) | inhibition | outcome
45 | COc1cc(NC(=O)Cc2ccccc2)cc(OC)c1 | 4.77% (inactive) | –
46 | O=C(CCCCCCC(=O)NCc1ccccc1)NCc1ccccc1 | 8.35% (inactive) | –
47 | CC(C)Cn1c2c(c(O)c(C(=O)Nc3nccs3)c1=O)CCCC2 | – | inactive
48 | COc1ccc(-c2[nH]c3ccccc3c2SCCN)cc1 | – | inactive
49 | Cc1nnc(N2CCc3ccccc3C2)[nH]c1=O | 8.87% (inactive) | –
50 | COc1cccc(CC(=O)Nc2nccs2)c1 | 0.68% (inactive) | –
51 | CCS(=O)(=O)N1CCC(C(=O)NCc2cccc(OC)c2)CC1 | – | inactive
52 | O=C(Cn1cnc2ccccc2c1=O)c1cccs1 | 4.09% (inactive) | –
53 | CN(C)c1nc(N)nc(CSc2ncc(Cl)cc2Cl)n1 | – | inactive
54 | Cc1ccccc1CCNC(=O)c1ccc(Cl)c(S(=O)(=O)N2CC(C)OC(C)C2)c1 (centres undefined) | – | inactive
55 | COc1ccccc1-n1cnc2cc(NCc3cccs3)ccc21 | 2.7% (inactive) | –
56 | COc1ccc(S(=O)(=O)N2CCCCCC2)cc1C(=O)OCC(=O)NC(N)=O | 1.35% (inactive) | –
57 | Cn1c(NC(=O)c2cccs2)cc(=O)n(C)c1=O | – | inactive
58 | CSc1nc2ccc3nc(NC(=O)c4cccs4)sc3c2s1 | 15.5% (inactive) | –
59 | CCCCCCn1c(SCC(=O)c2c(N)n(C)c(=O)n(C)c2=O)nc2ccccc21 | 4.05% (inactive) | –
60 | COc1cccc(C(=O)CSc2nc3ccccc3n2CC(=O)N2CCOCC2)c1 | – | inactive
61 | CN(CC(=O)NCCc1ccccc1)S(=O)(=O)c1cccs1 | 6.76% (inactive) | –
62 | O=C1CCCC2=C1C(c1ccco1)Nc1ccc3ccccc3c12 (centres undefined) | 1.67% (inactive) | –
63 | COc1ccc(Br)cc1C1CC(=O)N2CN(Cc3ccccc3)CSC2=C1C#N (centres undefined) | 16.2% (inactive) | –
64 | COc1ccc(C2CC(=O)N3CN(c4ccc(C)c(Cl)c4)CSC3=C2C#N)cc1 (centres undefined) | 22.3% (inactive) | –
65 | CCOC(=O)CCN(Cc1sccc1C)S(=O)(=O)c1ccc(F)cc1 | 10.8% (inactive) | –
66 | Cc1ccnc(NC(=O)c2ccc(Cl)c(S(=O)(=O)N3CCCC3)c2)c1 | – | inactive

Row | Structure (SMILES) | inhibition | outcome
67 | COc1ccc(NC(=O)Cn2c(=O)sc3ccccc32)cc1 | – | inactive
68 | COc1ccc(Cc2nnc(NC(=O)CSc3ccccc3)s2)cc1 | – | inactive
69 | C[C@@H]1CCCCO[C@H](CN(C)C(=O)c2ccccc2)[C@@H](C)CN([C@H](C)CO)C(=O)c2cc(NC(=O)NC3CCCCC3)ccc2O1 | 3.01% (inactive) | –
70 | CCOc1ccc(-n2c(=O)c3c(C)c(C)sc3n(CC(=O)NCc3ccco3)c2=O)cc1 | 8.87% (inactive) | –
71 | Cc1cccc(NC(=O)Cn2c(=O)n(Cc3ccco3)c(=N)c3c4c(sc32)COC(C)(C)C4)c1 | – | inactive
72 | CCOC(=O)c1cc([N+](=O)[O-])cc([N+](=O)[O-])c1Sc1ncnc2nc[nH]c12 | – | inactive
73 | CCCCn1c(N)c(N(CCC(C)C)C(=O)C2=NN(c3cc(C)ccc3C)C(=O)CC2)c(=O)[nH]c1=O | 2.34% (inactive) | –
74 | CC(=O)N(C1=C(Cl)C(=O)c2ccccc2C1=O)c1ccc(C(=O)O)cc1 | – | inactive
75 | CCC(C(=O)OCC(=O)Nc1ccc(SC(F)F)cc1)c1ccccc1 (centres undefined) | 15.7% (inactive) | –
76 | Cc1ccc(C(c2nnnn2CC2CCCO2)N2CCN(C)CC2)cc1 (centres undefined) | – | inactive
77 | CC(C)CC(c1nnnn1C1CCCCC1)N1CCN(c2ncccn2)CC1 (centres undefined) | 2.05% (inactive) | –
78 | CCC(=O)Nc1cc(C(=O)OCC(=O)c2ccccc2Cl)ccc1C | 2.03% (inactive) | –
79 | O=C(NCc1ccc(Cl)cc1)c1ccccc1Oc1ccccc1 | 3.38% (inactive) | –
80 | COC(Cc1nnc(SC)n1-c1ccc(Cl)cc1)OC | – | inactive
81 | O=C(O)c1ccc(-n2c(-c3cc(-c4ccco4)[nH]n3)n[nH]c2=S)cc1 | 8.78% (inactive) | –
82 | CCOC(=O)CSc1nc2c(sc(=S)n2-c2ccccc2OC)c(=O)n1Cc1ccco1 | 21.8% (inactive) | –
83 | CCCn1c(Sc2nc3c(c(=O)[nH]c(=O)n3C)n2CCC)nc2c1c(=O)[nH]c(=O)n2C | – | inactive
84 | CCC(C)n1cnc2c(c1=O)c1nc3ccccc3nc1n2-c1ccc2c(c1)OCCO2 (centres undefined) | 4.05% (inactive) | –
85 | CCCn1nnnc1-c1cccc(Cl)c1 | 2.03% (inactive) | –
86 | COc1ccc(C(=O)CSc2nnc3n2CCCN3C(=O)Nc2ccccc2)cc1 | – | inactive
87 | CN(C)c1nc(N)nc(CSc2nc3c(c(=O)n(C)c(=O)n3C)n2Cc2ccccc2F)n1 | 23.1% (inactive) | –
88 | CC(=O)Nc1ccc(OCC(O)CNC2CCCC2)cc1 (centres undefined) | – | inactive

Row | Structure (SMILES) | inhibition | outcome
89 | CC(=O)c1ccc(N2C(=NC(=O)C3CCCO3)SC3CS(=O)(=O)CC32)cc1 (centres undefined) | 3.01% (inactive) | –
90 | COc1ccccc1C1NC(c2ccccc2OC)C(C)C(=O)C1C (centres undefined) | 8.11% (inactive) | –
91 | O=C(c1cc2ccccc2oc1=O)N1CCN(c2ccc(N3CCOCC3)nn2)CC1 | – | inactive
92 | O=C(c1cccnc1NCc1ccc(F)cc1)N1CCOCC1 | 4.05% (inactive) | –
93 | CCOc1ccc(C2NC(=O)C(C#N)=C(S)N2c2ccc(OC)cc2)cc1OC (centres undefined) | 2.73% (inactive) | –
94 | CC1(CCc2ccc3c(c2)OCO3)NC(=O)c2ccccc2N1 (centres undefined) | – | inactive
95 | O=C(COc1ccccc1C(=O)O)Nc1ccc(SC(F)F)cc1 | – | inactive
96 | CCOC(=O)c1c(NC(=O)c2cccs2)sc(C)c1C | 10.7% [at 50 µM] (inactive) | –
97 | CCCc1cc(=O)[nH]c(SCC(=O)Nc2cc3c(cc2C(C)=O)OCO3)n1 | 2.05% (inactive) | –
98 | Cc1cc(NC(=O)CCC(=O)N(CCC(C)C)C(C(=O)NC2CCCC2)c2cccnc2)no1 (centres undefined) | – | inactive
99 | COc1ccc2c3c(c(=O)oc2c1OCC(=O)C(C)(C)C)CCCC3 | – | inactive
100 | Cc1cc(C)c2nc(N3CCCN(C(=O)c4cnccn4)CC3)c(C#N)cc2c1 | 26.6% (inactive) | –
101 | NS(=O)(=O)c1cccc(NS(=O)(=O)c2ccc(/C=C/C(=O)OCC(=O)c3ccccc3)cc2)c1 | – | inactive
102 | Cc1ccc(-n2nnnc2SCc2ccccn2)cc1C | 4.73% (inactive) | –
103 | Cc1cc(SCC2=NNC(=O)C2)c(Cl)cc1Cl | 2.47% (inactive) | –
104 | O=C(/C=C/c1ccco1)Nc1ccc(Oc2ccccc2)cc1 | – | inactive
105 | CCC(=O)N1CCN(c2ccccc2NC(=O)c2cccc(C)c2)CC1 | 3.41% (inactive) | –
106 | O=C(CN1C(=O)CSC1=O)Nc1ccccc1N1CCOCC1 | 4.73% (inactive) | –
107 | O=C(/C=C/c1ccco1)NC(=S)Nc1ccc(C(=O)O)cc1 | 0.33% (inactive) | –
108 | Cc1cccc(NC(=O)CC2NC3CCCCC3NC2=O)c1 (centres undefined) | – | inactive
109 | Cc1ccc2c(c1)CCCN2C(=O)c1cc(C)c(C)s1 | 5.01% (inactive) | –
